High-throughput results as filed in PubChem BioAssay.
Hits are enriched below; roughly 0.46% of the tested compounds scored in any of these assays.
PTAP TSG101 blk – blocks PTAP/TSG101 interaction to inhibit HIV-1 budding | Fluorescence polarization, FITC-PTAP peptide / Tsg101 binding | Potency, µM (titrated, usually from 115 µM), for the others: at the highest dose activity change, negative = inhibition, most hits filed as inhibitors | 340,000 tested, under 10 active; active means well fitted inhibition curve with a large enough effect in the main read-out, with a control signal flat, not every such curve was filed as active; inconclusive means small, poorly fitted or top-dose-only effect, or effect the other way, or a change in a side signal; inactive means no such curve, though single readings can be large or run the other way; further: % of control where 0% means no effect
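Compounds were pin-transferred onto Tsg101 binding domain (10 uM final) in HEPES pH 7.5 buffer, then FITC-PTAP peptide was added at 50 nM final. After 20 min at RT, polarization reported peptide displacement across a qHTS concentration series.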
Mito fusion yeast – mitochondrial division inhibition or fusion activation. S. cerevisiae fusion-defective mutant growth rescue, CellTiterGlo 48 h. Potency, µM (top dose mostly 46.1 µM), without a hit: at the highest dose growth rescue (activation), most hits filed as activators. actives 0.23% (n = 320,000). AID 485298; further: % of control where 0% means no effect; nearly all actives have a fitted effect of over 45% in size
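Growth-rescue viability read-out: after 48 h at the non-permissive 37C in glycerol/ethanol YPEG, yeast mitochondrial fusion mutants are measured by CellTiterGlo luminescence; compounds (23 nl pinned per well) restoring growth score as division inhibitors or fusion activators.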
A-T KAP1 phos – potential ataxia-telangiectasia treatment; F2112 A-T fibroblasts, KAP-1 phosphorylation AlphaLISA; neocarzinostatin DNA damage 30 min before lysis; Potency, µM (highest dose often 57.5 µM), for inactives: top-dose activation, most hits filed as activators; actives 0.19% (n = 320,000); further: % of control where 0% means no effect; nearly all actives have a fitted effect of over 45% in size
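hTERT-immortalized A-T patient fibroblasts (F2112), 500 cells/well in OPTI-MEM, 1% FBS, got compounds for 60 min, then NCS for 30 min at 37C. Lysates were then assayed for phospho-KAP-1 by AlphaLISA (anti-pKAP1 donor, anti-KAP1 acceptor beads), 6 hr at 25C.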
S-ASM inh – inhibitors of human secretory acid sphingomyelinase. AID 504937. actives 0.006% (n = 340,000). placental ASM, HMU-PC fluorogenic substrate, 60 min. Potency, µM (highest dose often 57.5 µM), for the others: at the top dose activity change, negative = inhibition, usual class: inhibitors. P17405
Target sequence (P17405 47-631 limits assumed): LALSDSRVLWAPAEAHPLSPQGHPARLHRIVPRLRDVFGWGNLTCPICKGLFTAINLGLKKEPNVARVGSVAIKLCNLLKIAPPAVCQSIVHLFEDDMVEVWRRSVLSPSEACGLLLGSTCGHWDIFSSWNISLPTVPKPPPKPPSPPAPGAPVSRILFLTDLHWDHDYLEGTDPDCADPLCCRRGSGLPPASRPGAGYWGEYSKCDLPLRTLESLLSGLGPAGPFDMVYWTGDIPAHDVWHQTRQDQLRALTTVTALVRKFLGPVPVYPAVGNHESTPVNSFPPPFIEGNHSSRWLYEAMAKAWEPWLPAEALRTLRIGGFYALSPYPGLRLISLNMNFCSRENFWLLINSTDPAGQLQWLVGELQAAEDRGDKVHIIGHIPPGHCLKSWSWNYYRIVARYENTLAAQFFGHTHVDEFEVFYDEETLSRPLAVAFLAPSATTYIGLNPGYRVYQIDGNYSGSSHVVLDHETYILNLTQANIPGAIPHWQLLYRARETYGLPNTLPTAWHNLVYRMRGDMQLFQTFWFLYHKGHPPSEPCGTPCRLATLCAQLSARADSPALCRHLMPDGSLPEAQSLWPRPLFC
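Fluorogenic HMU-PC substrate (9 uM final) is turned over by placental ASM in 60 min at 37 C after a 10 min compound preincubation. Reaction ended by alkaline stop (pH 10), with fluorescence read at 386/447 nm.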
GALK inh – galactokinase (human) inhibition. Purified GALK, Kinase-Glo residual ATP luminescence. P51570. Potency, µM (series often up to 57.5 µM), for the others: top-dose activity change, negative = inhibition, most hits filed as inhibitors. actives 0.007% (n = 270,000). AID 1868; further: on the % scale 0 is the no-effect control and ±100 the full control effect
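ATP-depletion format; final 35 uM ATP, 100 uM D-galactose, 5 nM enzyme; pH 8.0 HEPES/Mg2+ buffer; 60 min RT; luminescence read 10 min after detection reagent.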
a7 integrin act – integrin-mediated muscular dystrophy alleviation activation; actives 0.064% (n = 350,000); alpha7betagal myoblasts, beta-gal FDG fluorescence, 48 h; Potency, µM (top dose mostly 38.3 µM), for inactives: at the top dose activation, actives largely listed as activators;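 further: 100% = response of the positive control SU9516; nearly all actives have a fitted effect of over 60% in size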
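Alpha7betagal+/- myoblasts (passage 13) were plated 16-24 hr, then exposed to compounds (1:260 dilution of DMSO stock) for 48 hours at 37C. After MPER lysis, β-galactosidase reporter activity was read as FDG fluorescence (ex 480/em 540) after 30 minutes.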
* = called active by the depositor; u = inconclusive; x = no result shown; ! = not active in a repeat. Unless noted, the call rests on the fitted dose curve; in most records, active means well fitted curve in the direction sought with a large enough effect; inconclusive means small, poorly fitted or top-dose-only effect, or another doubt; inactive means no such curve, though single readings can be large; an effect the other way counts as inactive or inconclusive. Potency means the concentration at half of the fitted maximal effect.

SMILES | PTAP TSG101 blk | Mito fusion yeast | A-T KAP1 phos | S-ASM inh | GALK inh | a7 integrin act
O=c1[nH]ncc2c3ccccc3n(Cc3cccc(Cl)c3)c12 | u | 13% | 0% | 32µM* | 4% | 6%
CC(=O)Nc1ccc(NS(=O)(=O)c2c(Cl)cccc2Cl)cc1 | 0% | 1% | 40µM* | -3% | -3% | 10%
Cc1ccc(NC(=O)COc2ccccc2CNC(C)(C)CC(C)(C)C)cc1 | -7% | 10% | -1% | -8% | -3% | 14µM*
CCCn1c2c(c(=N)c3c1CCC3)CCCC2 | -6% | 6% | 2% | 4% | 2% | -44%
Cc1ccc(-c2cn(-c3ccc(OC(F)F)cc3)c3[n+]2CCCCC3)cc1 | -5% | -2% | 50% | 32% | -1% | -16%
CCc1cccc(C)c1NC(=S)N(CCOC)C(C)c1ccco1 (stereo not drawn) | -6% | -5% | -23% | 3% | -1% | 0%
COc1ccc(CNC(=S)Nc2ccc(OC)cc2)cc1 | 0% | -2% | -1% | -1% | 4% | -10%
COc1ccc(CCNC2=NCCS2)cc1 | -5% | 0% | 9% | 3% | 0% | -13%
NS(=O)(=O)c1cccnc1Nc1cccc(C(F)(F)F)c1 | -3% | 4% | x | -3% | 2% | 25%
O=C(C1CCCN(c2ncnc3c2nc2n3CCCCC2)C1)N1CCN(c2cccc(Cl)c2)CC1 (stereo not drawn) | -5% | 8.9µM* | 1% | -15% | 4% | -49%
COCc1c(C(=O)N/N=C(/C)c2ccc(OCc3ccccc3)cc2)nnn1-c1nonc1N | -5% | -3% | 3% | 0% | 13% | 10µM*
CCN(CC)c1ccc2cc(-c3nnc(-c4ccccc4)o3)c(=O)oc2c1 | u | -1% | 9% | 63% | -5% | -17%
O=C(c1cc(O)c(O)c([N+](=O)[O-])c1)c1ccccc1F | -4% | 18µM*! | -7% | u | x | x
Cc1nc2ccc3nc(NC(=O)c4ccc5c(c4)OCCO5)sc3c2s1 | -2% | -2% | 25µM* | 3% | 3% | -3%
O=C1CSc2ccc(S(=O)(=O)CCC(=O)NC3CCCCC3)cc2N1 | -1% | 3% | 3% | -1% | 1% | -17%
c1ccc(CN2CCCC3(CCCN(Cc4nc(COc5ccccc5)no4)C3)C2)cc1 (stereo not drawn) | 0% | 2% | 0% | 0% | 4% | -13%
CC(C)CCN(C(=O)CNC(=O)c1cccs1)C(C(=O)NC1CCCC1)c1ccncc1 (stereo not drawn) | -2% | -2% | 5% | -3% | 10% | -7%
CC[C@](C)(O)c1cc2ccccc2c(=O)o1 | -3% | x | 2% | -3% | x | -1%
C=CCC(C)(NCc1ccccc1)c1ccccc1 (stereo not drawn) | -2% | 4% | 1% | 1% | -3% | 4%
CSc1sc(C(=O)N(C)C)c2c1S(=O)(=O)N(C)c1ccccc1-2 | -2% | -5% | 2% | 10% | -2% | -3%
CCOC(=O)C1=C(C)NC(C)=C(C(=O)OC)C1c1cccc([N+](=O)[O-])c1 (stereo not drawn) | -2% | -21% | 23% | -7% | -1% | x
CCN(CC)c1ccc2cc(-c3nc(-c4ccc(OC)cc4)cs3)c(=O)oc2c1 | u | -1% | 25µM* | 17% | 0% | -230%
CC(C)c1nc2sc3c(=O)[nH]c(=S)[nH]c3c2c2c1CCCC2 | -13% | 21% | -7% | -1% | -1% | 0%
C=CCC(c1ccccc1)N(C(C)=O)c1ccco1 (stereo not drawn) | -10% | 25µM* | -1% | 1% | -1% | -27%
COc1ccc(-c2nc3n(c2C)CCC3)cc1 | 1% | 0% | 25µM* | -1% | -1% | -9%
SMILES | PTAP TSG101 blk | Mito fusion yeast | A-T KAP1 phos | S-ASM inh | GALK inh | a7 integrin act
Cc1noc(C)c1COc1ccccc1C(=O)NCc1ccco1 | -3% | 0% | 6% | 4% | x | 2%
CC1CCN(C2=C(NS(=O)(=O)c3ccc(Cl)cc3)C(=O)c3ccccc3C2=O)CC1 | -1% | 16µM* | -8% | 0% | 3% | 0%
Cc1scc(C(=O)N/N=C/c2ccc(OC(C)C)cc2)c1C | -1% | 0% | 1% | -4% | -2% | -5%
CCC(C)Sc1cc(-c2nc3ccccn3c2NC2CCCCC2)ccc1OC (stereo not drawn) | -1% | -14% | 32µM* | 390% | x | -50%
O=C1NC(=O)/C(=C/c2ccc3c(c2)OC(F)(F)O3)S1 | x | 3.7µM* | x | x | x | x
C=CCN(c1ccccc1)S(=O)(=O)c1ccc2[nH]cc(C(=O)NCCOC)c(=O)c2c1 | -9% | -3% | -2% | 1% | -2% | -14%
O=C(NC(CC1CCCCC1)C(=O)O)c1ccccc1 (stereo not drawn) | -4% | -1% | 25µM* | -6% | x | 23%
COc1ccccc1NC(=O)C(C)OC(=O)C1CC(=O)N(c2ccc3c(c2)OCCO3)C1 (stereo not drawn) | 28µM* | 0% | 5% | -3% | -1% | 11%
O=C(Nc1ccc([N+](=O)[O-])cc1)c1ccccc1F | -6% | 5% | 0% | 2% | 5% | 23%
CC1CCN(Cc2cc(=O)oc3ccc(C(C)C)cc23)CC1 | -3% | -29% | 35% | -3% | 3% | -18%
Cc1ccc(NC(=O)C(=Cc2ccc(C(=O)O)cc2)C(=O)Nc2ccc(C)cc2C)c(C)c1 | -4% | 1% | 20µM* | 3% | -5% | -62%
Cc1ccc(S(=O)(=O)N2CN(CC3CCCO3)c3nc4ccccc4nc32)c(C)c1 (stereo not drawn) | -3% | 3% | 2% | 2% | 3% | 11µM*
COc1ccc(CNC(=O)CN2C(=O)CSc3ccc(S(=O)(=O)N4CCOCC4)cc32)c(OC)c1 | -1% | 4% | 7.1µM* | 0% | 0% | -14%
O=C(CSc1nc2ccc([N+](=O)[O-])cc2[nH]1)NC1CCCC1 | 0% | 1% | 3% | 0% | 0% | -15%
CC(C)(C)Cc1c(-c2ccccc2)nc2ccc(Cl)cn12 | x | x | x | x | x | -34%
Cc1ccc(NCc2nnc(SCC(=O)Nc3nnc(C)s3)n2C)cc1 | 1% | -7% | -8% | 0% | -1% | 10µM*
O=C(CSc1nnc(-c2c[nH]c3ccccc23)o1)NCC1CCCO1 (stereo not drawn) | -1% | -4% | 8% | 1% | x | 25%
O=C(NC1CCOc2ccccc21)c1ccc(Cl)nc1 (stereo not drawn) | -1% | -7% | 4% | 0% | 11% | 0%
